Hits are enriched below; roughly 4.4% of the tested compounds scored in any of these assays.
TRHR ag = TRH receptor (human) agonism; activation, % at 2 µM; TRHR cells, calcium flux fluo-8, FDSS agonist mode; AID 493084; 360,000 compounds, 0.18% hits; note: 0% is about no effect
Target sequence (P34981 whole entry, looked up): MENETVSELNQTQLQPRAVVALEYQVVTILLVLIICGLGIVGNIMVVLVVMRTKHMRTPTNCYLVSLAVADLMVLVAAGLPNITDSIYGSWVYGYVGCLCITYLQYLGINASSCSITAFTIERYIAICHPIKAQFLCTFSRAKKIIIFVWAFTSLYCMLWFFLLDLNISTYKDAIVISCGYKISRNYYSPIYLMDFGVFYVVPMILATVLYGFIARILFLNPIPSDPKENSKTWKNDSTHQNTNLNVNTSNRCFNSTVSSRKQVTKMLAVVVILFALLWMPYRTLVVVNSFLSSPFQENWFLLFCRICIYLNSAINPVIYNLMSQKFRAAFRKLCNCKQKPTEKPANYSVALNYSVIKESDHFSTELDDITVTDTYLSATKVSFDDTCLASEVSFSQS
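In this calcium-flux screen, cells bearing human TRHR are dye-loaded with fluo-8, baselined for 10 cycles, then exposed to library compounds; positive kinetic calcium responses during the agonist phase mark hits, with TRH as control.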
USP1-UAF1 inh = USP1/UAF1 (human) deubiquitinase inhibition | O94782 | recombinant USP1/UAF1, Ub-Rhodamine cleavage fluorescence | Potency, µM (highest dose often 57.1 µM), inactives show top-dose activity change, negative = inhibition, usual class: inhibitors | 390,000 compounds, 0.23% hits; active = well fitted inhibition curve with a large enough effect; inconclusive = small, poorly fitted or top-dose-only effect; inactive = no such curve, though single readings can be large or run the other way; note: potency is the fitted concentration of half-maximal effect; % is set by controls: 0 for no effect and ±100 for the full control effect; nearly all actives have a fitted effect of over 60% in size
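USP1/UAF1 complex at 1 nM was preincubated with compound for 15 min at room temperature, then Ub-Rho substrate (150nM final) was added. Fluorescence (480/540 nm) was read kinetically, 6 reads every 60 seconds.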
D1 potentiator = enhances dopamine response at the human D1 receptor; P21728; HEK293 TREx D1 cells, calcium flux, dopamine EC20 potentiation; potentiation, % at 10 µM; 360,000 compounds, 0.036% hits; AID 504651; in the data active = potentiation above about 30%; note: 0% is about no effect
D1 antag = blocks dopamine activation of the human D1 receptor | P21728 | HEK293 TREx D1 cells, calcium flux, dopamine EC80; stronger effect = lower value | activity change, negative = inhibition, % at 10 µM | 360,000 compounds, 3.2% hits | AID 504652; in the data active = activity change below about -30%; note: % is set by controls: 0 for no effect and ±100 for the full control effect
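Compound effects on dopamine-evoked calcium signalling were measured in tetracycline-induced HEK293 Trex D1 cells. Dopamine at EC80 followed a 180 s compound pre-read, and fluorescence was tracked kinetically for 180 s more.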
TRHR enhancer = TRH receptor (human) allosteric enhancement | P34981 | TRHR cells, fluo-8 calcium fluorescence, EC20 TRH enhancement | enhancement, % at 2 µM | 360,000 compounds, 0.66% hits; in the data active = enhancement above about 30%; note: 0% is about no effect
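Enhancer read-out: after compound pinning and an initial kinetic agonist-mode read, an EC20 of TRH (10 nM final) was injected and fluo-8 calcium signal (Ex 480/Em 530) followed at 1 s/cycle for 100 cycles in TRHR-expressing cells.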
D1 ag = human D1 receptor agonism; P21728; HEK293 T-REx D1 cells, calcium flux, agonist mode; activation, % at 2 µM; 360,000 compounds, 1% hits; note: 0% is about no effect
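Inducible HEK293 T-REx D1 cells, force-coupled to calcium signalling, were plated at 4000 cells/well with tetracycline and held overnight at 30 C. After no-wash calcium dye loading, compound-evoked calcium rise over 180 s flagged agonists.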
Active calls of the source: *; ? = inconclusive; . = not tested or not shown. Cut-off read from the data, not from the text of the source, unless noted: active = activation above about 30%; inactive = the rest.

SMILES	TRHR ag	USP1-UAF1 inh	D1 potentiator	D1 antag	TRHR enhancer	D1 ag
CC/C(C)=N/Nc1ccc(S(=O)(=O)N2CCCC2)cc1[N+](=O)[O-]	-0.2	-2.5%	-1.1	-47.5*	-5.0	2.0
COc1cccc(=O)c2c(C)n(CC(=O)c3ccccc3)c(C)c12	1.5	-4.0%	-3.8	-32.8*	-7.7	6.2
Cc1ccccc1OCC(O)CN1CCN(CCN2C(=O)c3cccc4cccc(c34)C2=O)CC1 (configuration not stated)	-0.7	-21.6%	-10.5	3.1	-1.8	-0.5
CC1(C)CCN2CCC(C)(C)c3c(O)ccc1c32	34.4*	?	-6.5	25.8	1.6	206.9*
CN(C)/C=N/c1nc2nccc(-c3ccccn3)n2n1	0.4	-19.5%	-3.0	1.4	33.6*	-0.1
CCc1cccc(CC)c1N(COC)C(=O)Cn1c(C)nc2ccccc21	-0.9	37.8%	3.5	3.8	-6.6	3.0
CCN(CC)CCN1C(=O)C(=O)/C(=C(/O)c2c(C)[nH]c(C(=O)OC)c2C)C1c1ccco1 (configuration not stated)	0.3	-16.6%	-2.2	1.3	30.1*	1.0
Cc1ccc(Cn2c(SCc3ccc(C(=O)NC4CCCC4)cc3)nc3ccncc32)cc1	0.9	-7.4%	-4.8	-37.2*	-4.3	8.3
Cc1nc2ccn(Cc3ccco3)c(=O)c2cc1C(=O)NCc1ccc(Cl)cc1	-0.7	-8.7%	-3.3	8.8	5.2	0.6
CCc1ccc(NC(=O)CC2C(=O)N(c3cccc(C)c3)C(=O)N2Cc2cccs2)cc1 (configuration not stated)	0.6	-9.5%	-2.7	-37.9*	-0.3	2.6
Cc1cccc(NS(=O)(=O)c2cc(C(=O)NCCC3=CCCCC3)ccc2Cl)c1	0.6	?	-6.8	-1.5	34.6*	0.9
N#Cc1ccc(-c2csc(NC(=O)C3CC3)n2)cc1	-0.3	-22.6%	-7.2	-12.5	-2.5	0.4
COC(=O)c1sc2cc(C(F)(F)F)cnc2c1-c1ccccn1	0.0	-4.6%	-1.9	6.1	31.0*	0.8
CC(C)(C)c1ccc(S(=O)(=O)NCCc2ccncc2)cc1	-0.7	-15.4%	-5.7	-95.4*	-3.2	5.0
CC(=O)N1CCC2(CC1)CC(=O)c1cc(OCC(=O)N3CCOCC3)ccc1O2	3.1	-13.9%	-8.5	-38.0*	4.7	1.7
Cn1c(=O)c(=O)n(C)c2cc(S(=O)(=O)N3CCN(c4ccccc4)CC3)ccc21	-1.4	11.4%	5.2	21.6	-0.4	2.1
CCCNC(=O)C1CCN(c2nc(C)cc(C)n2)CC1	0.5	0.1%	1.9	-14.5	6.5	-0.6
COc1ccc2c(c1)CCC/C2=N/OC(=O)c1ccccc1OC	-0.1	-0.4%	-4.0	-32.8*	-2.5	19.8
CC(=O)Nc1ccc(S(=O)(=O)NCCSCc2ccc(Cl)cc2Cl)cc1	-0.2	-21.1%	-6.6	-31.1*	-0.9	14.7
COc1ccc(Cl)cc1NC(=O)CSc1nc(=O)n(Cc2ccco2)c2c1CCC2	0.1	-25.0%	1.0	.	13.3	-1.1
CN1CCN(c2ccc(NC(=O)c3ccc4ccccc4c3)cc2)CC1	0.2	-9.5%	-16.4	-71.2*	-1.4	10.1
CCCCc1cc(=O)oc2cc(O)cc(O)c12	0.0	-19.0%	-2.7	1.9	-6.4	0.4
CC1(C)CC(=O)C2=C(C1)Nc1ccccc1NC2	-1.0	-3.3%	-4.9	-50.6*	-1.0	-0.3
Cc1ccc([C@@H]2C3COCC=C3C(C#N)=C(N)C2(C#N)C#N)o1 (some centres not stated)	1.4	31.6µM*	7.5	1.5	16.4	3.0
Cc1ccccc1-c1noc(-c2ccc(Cl)cc2)n1	1.5	0.5%	4.0	14.0	2.2	4.0
SMILES	TRHR ag	USP1-UAF1 inh	D1 potentiator	D1 antag	TRHR enhancer	D1 ag
CCCCOC(=O)c1ccc(NC(=O)Cc2coc3ccc(C(C)C)cc23)cc1	4.2	-26.3%	-2.0	-5.4	2.4	19.1
Cc1ccccc1N(C(=O)Cn1nnc(-c2ccc(F)cc2)n1)C(C(=O)NC(C)(C)C)c1ccncc1 (configuration not stated)	0.5	-10.2%	-3.6	-34.6*	-11.6	14.0
COc1cccc(NC(=O)c2cc(=O)c3ccccc3o2)c1	0.1	-13.0%	-4.8	-0.6	1.5	1.1
O=C(OCC(=O)N1CCCc2ccccc21)c1ccc(Cl)nc1	-0.4	-16.6%	-4.8	-3.1	2.1	0.8
CCn1c(C(=O)NCCc2ccc(S(N)(=O)=O)cc2)cc2sc(Cl)cc21	0.3	10.9%	0.3	2.2	-0.7	-1.3
COc1cc(OC)c(NC(=O)CCNC(=O)Cn2cnc3ccccc3c2=O)cc1Cl	-0.6	2.5%	-4.9	-21.6	27.7	2.9
CCCS(=O)(=O)N1CCCC(C(=O)NCCc2ccc(Cl)cc2)C1 (configuration not stated)	0.1	-0.3%	4.8	-30.8*	-4.4	1.1
CCc1ccc(-c2nc(CN3CCC(C(=O)NCc4ccc(F)cc4)CC3)c(C)o2)cc1	1.6	-19.3%	1.7	-9.8	23.1	33.3*
O=C(c1cccc([N+](=O)[O-])c1)N1CCN(Cc2ccc3c(c2)OCO3)CC1	-1.0	-20.1%	-6.8	-30.5*	4.1	7.3
C/C=C(\C)CN1CCN(c2ccccc2)CC1	-0.1	-5.9%	-2.3	-23.7	-1.6	2.6
CCCCNc1nc2sc3c(c2c(=O)n1-c1cccc(Cl)c1)CCN(C)C3	1.2	-4.9%	-5.2	-38.7*	-2.4	3.1
Cc1ccc(/C=C/c2onc(C)c2S(=O)(=O)N2CCC(C(=O)N3CCC(N(C)C(C)C)CC3)CC2)cc1	2.1	-0.7%	-1.4	-19.9	-8.0	21.4
